According to PubChem BioAssay (NCI):
About 83,000 compounds went through this panel and 20% of them were active in at least one assay; those are over-represented in the sample as a whole.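 Single-concentration screen, 48 h exposure, 96-well plates. Endpoint: percent growth. Below 10 = active.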 Unmarked numbers belong to inactive results. Calls of active or inactive are those of the source.

Assays:
Assay in all cases: NCI-60 one-dose screen, 48 h (100 = growth as untreated, 0 = no growth, -100 = all killed)
Conditions in all cases: 10 µM unless noted
NCI-H23 lung = tested on: NCI-H23 lung
NCI-H226 lung = tested on: NCI-H226 lung
NCI-H322M lung = tested on: NCI-H322M lung
HOP-62 NSCLC = tested on: HOP-62 NSCLC
NCI-H460 lung = tested on: NCI-H460 lung
HOP-92 NSCLC = tested on: HOP-92 NSCLC
NCI-H522 lung = tested on: NCI-H522 lung
A549/ATCC NSCLC = tested on: A549/ATCC NSCLC
786-0 renal = tested on: 786-0 renal
COLO 205 colon = tested on: COLO 205 colon

Row | Compound | growth (NCI-H23 lung) | growth (NCI-H226 lung) | growth (NCI-H322M lung) | growth (HOP-62 NSCLC) | growth (NCI-H460 lung) | growth (HOP-92 NSCLC) | growth (NCI-H522 lung) | growth (A549/ATCC NSCLC) | growth (786-0 renal) | growth (COLO 205 colon)
1 | COc1cc2cc(Oc3ccc(NC(=O)Nc4ccc(F)c(C(F)(F)F)c4)cc3)c(C)nc2cc1OCCN1CCCCC1 | 34.2% | 81.1% | 69.5% | 95.4% | -69.2% (active) | 33.5% | -66.6% (active) | -45.9% (active) | 61.9% | -64% (active)
2 | CCN=c1sc2c(n1NC(=O)c1cc3ccc1CCc1ccc(cc1)CC3)C(=O)c1ccccc1C2=O | -32.1% (active) | 73% | 80.5% | -58.6% (active) | 9.62% (active) | -9.79% (active) | -34.8% (active) | -38.8% (active) | -90.4% (active) | 42.6%
3 | O=C(O)/C=C/c1cn(-c2ccccc2)nc1-c1ccc(F)cc1 | 96.2% | 95.1% | 87% | 81.7% | 101% | 84.3% | 98.2% | 82.2% | 96.1% | 104%
4 | CN1CCN(Cc2ccc(NC(=O)c3cncc(C#Cc4cnc(N)c5ccc(C#N)cc45)c3)cc2C(F)(F)F)CC1 | -22% (active) | -35.1% (active) | 26.6% | 2.55% (active) | -49.3% (active) | -15.2% (active) | 5.63% (active) | -53% (active) | -71.8% (active) | -71.9% (active)
5 | O=C(c1ccccc1)[C@@H](c1ccccc1)[C@]1(O)C(=O)Nc2ccccc21 | 95% | 83.1% | 87.4% | 77.3% | 95% | 74% | 93.7% | 103% | 97.7% | 84.1%
6 | COc1cccc(-c2nn(-c3ccccc3)cc2-c2ccnc(-c3cccnc3)c2)c1 | 86.5% | 95% | 109% | 97.4% | 92% | 95% | 86.9% | 96.4% | 98.1% | 94.3%
7 | O=C(Nc1ncc(Cc2ccccc2)s1)c1cc(-c2ccccc2)nc2ccccc12 | 89.3% | 89.3% | 99.1% | 94.1% | 101% | 84.1% | 87.6% | 98.2% | 105% | 100%
8 | O=C1NC(=O)C(=Cc2cc(-c3ccc(Cl)cc3)n(-c3ccccc3)n2)C(=O)N1 | 99.3% | 82.5% | 94% | 99.4% | 98.6% | 94.4% | 103% | 97.4% | 82.5% | 108%
9 | CC(C)(C)c1ccc(C(=O)Nc2sc3c(c2C#N)CCC(=O)C3)cc1 | 5.23% (active) | 15.4% | 86.6% | 49.7% | 1.59% (active) | -25% (active) | -22.9% (active) | 14.4% | 17.6% | -61.8% (active)
10 | N#C/C(=C/C=C/c1ccccc1)S(=O)c1ccccc1 (stereo not given) | -36.6% (active) | 12% | 10.4% | -25.6% (active) | -30% (active) | -58.5% (active) | -68.3% (active) | 2.3% (active) | -89.7% (active) | -56.4% (active)
11 | Cn1cc(-c2csc(-c3cn(CCO)c4ccc(F)cc34)n2)c2cccnc21 | 74.1% | 76% | 79.1% | 52.6% | 27% | 64.8% | 10% | 49.8% | 73.3% | 46%
12 | CN1/C(=C/C=C/c2n(Cc3ccc4ccccc4c3)c(Cl)c(Cl)[n+]2Cc2ccc3ccccc3c2)Oc2ccccc21 | -80% (active) | -75.4% (active) | -10.6% (active) | -85.7% (active) | -74.5% (active) | -81% (active) | -81.6% (active) | -86.7% (active) | -82.6% (active) | -80.1% (active)
13 | CCCCC/C=C/CCC(=O)N[C@H]1[C@H](Oc2c3cc4cc2Oc2ccc(cc2Cl)[C@@H](O[C@@H]2O[C@H](CO)[C@@H](O)[C@H](O)[C@H]2NC(C)=O)[C@@H]2NC(=O)[C@H](NC(=O)[C@@H]4NC(=O)[C@H]4NC(=O)[C@@H](Cc5ccc(c(Cl)c5)O3)NC(=O)[C@@H](N)c3ccc(O)c(c3)Oc3cc(O)cc4c3)c3ccc(O)c(c3)-c3c(O[C@H]4O[C@H](CO)[C@@H](O)[C@H](O)[C@@H]4O)cc(O)cc3[C@H](C(=O)O)NC2=O)O[C@H](CO)[C@H](O)[C@@H]1O | 93.4% | 105% | 108% | 113% | 107% | 96.4% | 103% | 99.8% | 101% | 103%
